Results reported in PubChem BioAssay.
Unmarked numbers belong to inactive results. The rule behind the calls is not given here.

biological target: Pantothenate synthetase (Mycobacterium tuberculosis (strain ATCC 25618 / H37Rv)) (UniProt P9WIL5); assay: Recombinant Mtb pantothenate synthetase (PanC) inhibitors, coupled enzyme, confirmatory (AID 375); details: coupled enzyme assay; at 10 µM, hits give high values;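 note: 0% = full reaction with vehicle and 100% = no enzyme background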
Sequence (P9WIL5 whole entry, looked up): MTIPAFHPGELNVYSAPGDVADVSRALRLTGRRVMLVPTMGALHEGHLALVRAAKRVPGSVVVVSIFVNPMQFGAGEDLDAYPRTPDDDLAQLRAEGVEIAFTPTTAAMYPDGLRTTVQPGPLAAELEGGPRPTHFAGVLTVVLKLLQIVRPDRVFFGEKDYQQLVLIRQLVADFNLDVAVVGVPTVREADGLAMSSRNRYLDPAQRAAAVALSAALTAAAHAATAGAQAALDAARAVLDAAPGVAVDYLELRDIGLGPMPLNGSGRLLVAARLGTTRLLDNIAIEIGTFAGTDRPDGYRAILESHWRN

SMILES | inhibition [%]
COc1ccc(/C=N/n2c(=O)[nH]c3c([nH]c4ccc(C)cc43)c2=O)cc1CN1CCOCC1 | 2
Nc1nc(SCCOc2ccccc2)n[nH]1 | 0
Cc1cnc(C(=O)Nc2ccccc2-n2cccc2)cn1 | 3
CCOc1ccc(CCN2C(=O)C3C4C=CC(C4)C3C2=O)cc1OCC (centres undefined) | 3
O=S(=O)(c1ccc2c(c1)OCCO2)N1CCC(n2nnc3cc(F)ccc32)CC1 | 1
CCc1nn2c(N3CCOCC3)cc(C)nc2c1-c1ccc(F)cc1 | 0
COc1ccc(NC(=O)CSC2=C(C#N)C(c3ccco3)C3=C(CCCC3=O)N2)c(OC)c1 (centres undefined) | 16
CCOC(=O)Cn1c(N2CCOCC2)nc2c1c(=O)[nH]c(=O)n2C | 5
CCc1nc(SCc2cc(Cl)ccc2OC)n[nH]1 | 0
CCC(=O)O[C@@H]1CC(=O)O[C@H](C)CC=CC=C[C@@H](O)[C@H](C)C[C@H](CC=O)[C@H](O[C@H]2O[C@H](C)[C@@H](O[C@H]3C[C@@](C)(O)[C@@H](OC(=O)CC)[C@H](C)O3)[C@H](N(C)C)[C@H]2O)[C@H]1OC | 4
Cc1cc(C(=O)N2CCN(c3ncccn3)CC2)cs1 | 4
CC1=C(C(=O)OC(C)C)C(c2cccc(F)c2)n2ncnc2N1 (centres undefined) | 2
O=C(CSc1nnc(-c2cccs2)o1)NCC1CN(Cc2ccccc2)CCO1 (centres undefined) | 0
CCN1CCN(c2cc3c(cc2F)c(=O)c(C(=O)O)cn3C2CC2)CC1 | 0
